Measurements as given in PubChem BioAssay (NCATS).
Values joined by “and” are separate entries in the source; they are usually repeats but may differ in a detail not shown here. Equal entries are not always repeated. Results filed as inconclusive are left out. The source holds several records for some structures; these can differ, active in one and inactive in another. Active and inactive are the calls of the source. Unless noted, the call rests on the fitted dose curve; in most records, active means well fitted curve in the direction sought with a large enough effect; inconclusive means small, poorly fitted or top-dose-only effect, or another doubt; inactive means no such curve, though single readings can be large; an effect the other way counts as inactive or inconclusive.

Columns and labels:
[1] = NCATS anti-infectives library activity on HEK293 viability as a counter-qHTS vs the C. elegans viability qHTS (AID 1745854);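 further: HEK293 cells exposed to compounds for 24 hr before the viability read; on the % scale 0 is the no-effect control and ±100 the full control effect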
In short: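 HEK293 cells (1,500/well) exposed 24 hr at 37C to 1:5 titrations, up to 41.7 uM final; counter-screen to a C. elegans viability qHTS. Viability by CellTiter-Glo luminescence after 10 min at room temperature; digitonin as control.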

[2] = NCATS anti-infectives library activity on the primary C. elegans qHTS viability assay (AID 1745855; calls by dose curve)
In short: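 Viability read-out is GFP fluorescence of PE254-GFP-FLuc C. elegans, measured by laser cytometry (488 nm) at day 0, 3 and 7. Ten L1 worms per well were incubated 7 days at 21 °C with compounds and bacterial capsules in S medium.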

[3] = target: Glutathione peroxidase 1 (Homo sapiens) (UniProt P07203); experiment: Primary qHTS Assay for Inhibitors of Recombinant Selenoprotein Glutathione Peroxidase 1 (GPX1) (AID 1845191); further: nearly all actives have a fitted effect of over 65% in size; on activity, negative = inhibition: on the % scale 0 is the no-effect control and ±100 the full control effect
In short: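 GR-coupled assay: compounds preincubated 30 min at room temperature with GPX1, then reaction started with CHP; final 10 nM GPX1, 1 mM GSH, 0.5 mM CHP, 0.5 mM NADPH, 100 nM GR, 0.01% BSA, pH 7.5 Tris buffer. NADPH fluorescence (340/450 nm) read at 0 and 15 min.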

[4] = target: Phospholipid hydroperoxide glutathione peroxidase GPX4 (Homo sapiens) (UniProt P36969); experiment: Primary qHTS Assay for Inhibitors of Recombinant Selenoprotein Glutathione Peroxidase 4 (GPX4) (AID 1845192); further: nearly all actives have a fitted effect of over 65% in size; further: potency means the concentration at half of the fitted maximal effect; on activity change, negative = inhibition: series mostly up to about 50 µM; on the % scale 0 is the no-effect control and ±100 the full control effect
In short: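 GR-coupled assay: recombinant GPX4 preincubated 30 min with compound at room temperature; final 200 nM GPX4, 1 mM GSH, 0.5 mM cumene hydroperoxide, 0.5 mM NADPH, 100 nM GR, 0.01% BSA, pH 7.5 Tris. NADPH fluorescence (340/450 nm) read at 0 and 15 min.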

[5] = target: Luciferin 4-monooxygenase (Photinus pyralis) (UniProt P08659); experiment: Primary firefly luciferase (FLuc) qHTS assay for identification of artifact compounds. (AID 1845220); further: nearly all actives have a fitted effect of over 60% in size; further: potency means the concentration at half of the fitted maximal effect;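 on activity change, negative = inhibition: series mostly up to about 54 µM; plate controls were DMSO vehicle for no effect and no enzyme for full effect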
In short: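 Enzymatic FLuc inhibition assay: compounds pre-exposed to luciferin/ATP (10 uM each) for 15 min, then purified P. pyralis enzyme at 10 nM added. Read-out: luminescence at 5 min.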

[6] = Primary redox qHTS assay for identification of artifact compounds. (AID 1845223)
In short: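 Amplex Red (25 uM) and HRP (250 mU/mL) in HBSS, with compounds for 15 min, then 250 uM DTT for 30 min, room temperature, dark. Fluorescence 525/598 nm read; normalized to DMSO and 10 uM DA3003; Hill fit.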

[7] = Quantitative High-Throughput drug screen in 47 multiple myeloma cell lines against the NCATS MIPE library collection: FR4_PLB cell viability assay (AID 1918924; further: nearly all actives have a fitted effect of over 35% in size; further: potency means the concentration at half of the fitted maximal effect)
In short: (§1)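 Myeloma cell lines, 500 cells per well, exposed to MIPE 4.0 library compounds for 48 h at 37C, 5% CO2. Viability from ATP by CellTiter-Glo luminescence; normalised to DMSO (100%) and media-only (0%) wells.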

[8] = Quantitative High-Throughput drug screen in 47 multiple myeloma cell lines against the NCATS MIPE library collection: EJM_DSMZ cell viability assay (AID 1918926; further: nearly all actives have a fitted effect of over 30% in size; further: potency means the concentration at half of the fitted maximal effect)
In short: (§2)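 Inhibition of cell viability is measured here. Each line was plated at 500 cells per well, treated with MIPE 4.0 drugs, kept 48 hours at 37C, then assayed for ATP content by CellTiter-Glo luminescence.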

[9] = Quantitative High-Throughput drug screen in 47 multiple myeloma cell lines against the NCATS MIPE library collection: AMO1_DSMZ cell viability assay (AID 1918927; further: nearly all actives have a fitted effect of over 30% in size; further: potency means the concentration at half of the fitted maximal effect)
In short: as §2

[10] = Quantitative High-Throughput drug screen in 47 multiple myeloma cell lines against the NCATS MIPE library collection: ARP1_JJKsccF8 cell viability assay (AID 1918928; further: nearly all actives have a fitted effect of over 40% in size; further: potency means the concentration at half of the fitted maximal effect)
In short: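 ATP readout (CellTiter-Glo), 48 h drug incubation, 37 °C/5% CO2, 500 cells per well; normalisation to DMSO (100%) and media-only (0%) controls.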

[11] = Quantitative High-Throughput drug screen in 47 multiple myeloma cell lines against the NCATS MIPE library collection: ARD_JJKsccE7 cell viability assay (AID 1918929; further: potency means the concentration at half of the fitted maximal effect)
In short: as §2

[12] = Quantitative High-Throughput drug screen in 47 multiple myeloma cell lines against the NCATS MIPE library collection: Karpas620_DSMZ cell viability assay (AID 1918959); further: nearly all actives have a fitted effect of over 30% in size; further: potency means the concentration at half of the fitted maximal effect
In short: as §1

[13] = target: Metallo-beta-lactamase type 2 (Klebsiella pneumoniae) (UniProt C7C422); experiment: qHTS to identify inhibitors of the New Delhi Metallo-beta-lactamase (NDM): assay validation screen against the NCATS LOPAC Collection (AID 1794843); further: series mostly up to about 38 µM; on the % scale 0 is the no-effect control and ±100 the full control effect
In short: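 Absorbance at 485 nm from nitrocefin turnover (50 uM solution added), read at plateau, gives the read-out. Compounds in DMSO were incubated first with 2 nM final NDM-1 in pH 7.0 HEPES buffer containing 1 uM ZnSO4 and 0.01% Tween20.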

[14] = tested on: Nanoluciferase (engineered Oplophorus gracilirostris luciferase); experiment: Primary Nanoluciferase (NLuc) qHTS assay for identification of artifact compounds. (AID 1845222);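 further: NLuc secreted into diluted conditioned medium of S16 cells; series mostly up to about 54 µM; 0% = DMSO and -100% = no enzyme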
In short: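 S16 cell supernatant NLuc, 1:55; cpds qHTS; 15 min RT dark; Nano-Glo substrate 1:100, 5 min; luminescence; Hill fit of % inhibition.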

[15] = Quantitative High-Throughput drug screen in 47 multiple myeloma cell lines against the NCATS MIPE library collection: Delta47_JCRB cell viability assay (AID 1918925; further: nearly all actives have a fitted effect of over 45% in size; further: potency means the concentration at half of the fitted maximal effect)
In short: as §2

[16] = Viability counterscreen for antagonist of constitutive androstane receptor (CAR) against the NCATS DSHEA and TCM libraries (AID 1794837);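 further: compound exposure lasted 24 h before viability reading; 0% is about no effect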
In short: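 HepG2-CYP2B6-hCAR cells (2,500/well) were allowed to attach for 5 h, then exposed to compounds with 48 uM CITCO for 24 h at 37C. Viability was read by CellTiter-Fluor fluorescence after 1 h.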

[17] = Viability counterscreen for agonist of constitutive androstane receptor (CAR) against the NCATS DSHEA and TCM libraries (AID 1794838); further: 0% is about no effect
In short: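 HepG2-CYP2B6-hCAR cells (2,500/well) attached 5 h, then got compounds plus 0.75 uM PK11195 final. After 24 h at 37C, viability read by CellTiter-Fluor fluorescence (Ex/Em 405/540 nm).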

[18] = target: Nuclear receptor subfamily 1 group I member 3 (Homo sapiens) (UniProt Q14994); experiment: Primary qHTS for agonist of constitutive androstane receptor (CAR) against the NCATS DSHEA and TCM libraries (AID 1794839);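 further: HepG2 cells expressing human CAR with a CYP2B6 reporter plus PK11195 antagonist; 0% is about no effect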
In short: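 HepG2-CYP2B6-hCAR cells (2,500/well) were attached for 5 h, then treated for 24 h at 37 °C with compounds plus 0.75 µM PK11195. Luciferase luminescence (ONE-Glo) was read, with CellTiter-Fluor viability (Ex/Em 405/540 nm).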

[19] = HepG2 viability counterscreen (readout 2: ATP content) against the NCATS DSHEA and TCM libraries (AID 1794840);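 further: HepG2 cells exposed to substances for about 24 h; 0% is about no effect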
In short: (§3)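 HepG2 cells (1,000 cells/well) attached ~4 h, then treated ~24 h at 37C with substances. Protease activity read by GF-AFC (25 uM final, 30 min, Ex/Em 380/510 nm); ATP content then by CellTiter-Glo luminescence.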

[20] = HepG2 viability counterscreen (readout 1: protease activity) against the NCATS DSHEA and TCM libraries (AID 1794841);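 further: cells exposed to compounds for about 24 h before the protease read; 0% is about no effect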
In short: as §3

Metallo-beta-lactamase type 2 (Klebsiella pneumoniae), sequence (C7C422 whole entry, looked up): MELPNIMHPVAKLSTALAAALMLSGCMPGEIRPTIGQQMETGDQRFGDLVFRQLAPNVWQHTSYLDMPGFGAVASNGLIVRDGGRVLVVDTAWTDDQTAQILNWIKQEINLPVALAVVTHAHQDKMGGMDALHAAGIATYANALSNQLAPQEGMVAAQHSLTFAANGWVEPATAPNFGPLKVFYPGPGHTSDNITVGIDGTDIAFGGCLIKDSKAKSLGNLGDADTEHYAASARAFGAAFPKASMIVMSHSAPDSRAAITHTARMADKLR
Glutathione peroxidase 1 (Homo sapiens), sequence (P07203 whole entry, looked up): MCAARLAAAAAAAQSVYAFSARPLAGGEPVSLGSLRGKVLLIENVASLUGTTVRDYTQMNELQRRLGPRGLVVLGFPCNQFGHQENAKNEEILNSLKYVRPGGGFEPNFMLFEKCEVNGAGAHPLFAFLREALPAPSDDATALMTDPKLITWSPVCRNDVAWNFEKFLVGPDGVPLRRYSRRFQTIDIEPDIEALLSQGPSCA
Phospholipid hydroperoxide glutathione peroxidase GPX4 (Homo sapiens), sequence (P36969 whole entry, looked up): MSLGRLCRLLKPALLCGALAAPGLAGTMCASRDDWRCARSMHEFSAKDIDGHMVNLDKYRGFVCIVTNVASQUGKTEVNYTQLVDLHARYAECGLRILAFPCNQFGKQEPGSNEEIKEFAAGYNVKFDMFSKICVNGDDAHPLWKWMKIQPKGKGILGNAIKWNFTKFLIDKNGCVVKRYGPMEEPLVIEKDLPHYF
Nuclear receptor subfamily 1 group I member 3 (Homo sapiens), sequence (Q14994 whole entry, looked up): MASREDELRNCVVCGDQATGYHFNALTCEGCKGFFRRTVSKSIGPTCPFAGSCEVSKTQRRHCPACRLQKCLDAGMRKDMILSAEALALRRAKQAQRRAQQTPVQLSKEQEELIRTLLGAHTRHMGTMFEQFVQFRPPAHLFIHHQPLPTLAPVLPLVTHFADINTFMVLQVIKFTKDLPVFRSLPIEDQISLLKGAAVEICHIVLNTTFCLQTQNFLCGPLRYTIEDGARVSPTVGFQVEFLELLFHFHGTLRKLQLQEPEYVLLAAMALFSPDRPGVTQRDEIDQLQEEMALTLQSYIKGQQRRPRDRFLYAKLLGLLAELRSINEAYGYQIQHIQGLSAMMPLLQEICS

COc1ccc2cc([C@H](C)C(=O)O)ccc2c1
inactive: outcome [1] | Potency [2] | Potency [3] | Potency [4] | Potency [5] | outcome [6] | Potency [7] | Potency [8] | Potency [9] | Potency [10] | Potency [11] | Potency [12]

COc1ccccc1N1CCN(CCN(C(=O)C2CCCCC2)c2ccccn2)CC1
active: Potency [9] 2960 nM | Potency [11] 1180 nM
inactive: outcome [13] | Potency [3] | Potency [4] | Potency [5] | outcome [14] | Potency [7] | Potency [8] | Potency [10]

CCN(CC)CCOc1ccc(Nc2ncc3cc(-c4c(Cl)cccc4Cl)c(=O)n(C)c3n2)cc1
active: Potency [7] 935 nM | Potency [8] 2090 nM | Potency [9] 166 nM | Potency [10] 2640 nM | Potency [11] 166 nM | Potency [12] 2090 nM
inactive: outcome [13] | Potency [3] | Potency [4]

S=c1nc[nH]c2nc[nH]c12
inactive: Potency [2] | Potency [3] | Potency [4] | Potency [8] | Potency [9] | Potency [12]
active: Potency [10] 2350 nM | Potency [11] 2350 nM

O=Nc1c(-c2c(O)[nH]c3cc(Br)ccc23)[nH]c2ccccc12
inactive: outcome [13] | Potency [3] | Potency [4] | Potency [7]
active: Potency [15] 5900 nM | Potency [8] 14800 nM | Potency [9] 1050 nM | Potency [10] 14800 nM | Potency [12] 8330 nM

CCN(CCO)CCCC(C)Nc1ccnc2cc(Cl)ccc12 (stereo not drawn)
inactive: activity change, negative = cytotoxicity [1] -19.5% [at 3.71 µM] | activity change, negative = inhibition [4] -25.1% [at 4.52 µM] and 2.25% [at 4.52 µM] | activity change, negative = inhibition [5] -0.741% [at 6.45 µM] | activity, negative = inhibition [14] -2.86% [at 6.45 µM] | redox activity (% of DA3003) [6] -6.64% [at 6.41 µM] | Potency [7] | Potency [8] | Potency [10] | Potency [12]

C[C@H](Cc1ccc(O)c(O)c1)[C@@H](C)Cc1ccc(O)c(O)c1
inactive: outcome [13] | Potency [3] | Potency [4]
active: Potency [7] 2090 nM | Potency [15] 16600 nM | Potency [9] 7430 nM | Potency [10] 20900 nM | Potency [12] 5260 nM

CC(C)[C@H](N)C(=O)OCCOCn1cnc2c(=O)[nH]c(N)nc21
active: Potency [9] 26400 nM
inactive: outcome [1] | Potency [4] | Potency [15] | Potency [8] | Potency [10] | Potency [11] | Potency [12]

Cc1ccc(NC(=O)c2ccc(CN3CCN(C)CC3)cc2)cc1Nc1nccc(-c2cccnc2)n1
active: Potency [5] 19000 nM | Potency [15] 20900 nM
inactive: outcome [1] | Potency [3] | Potency [4] | outcome [14] | outcome [6]

O=c1c(O)c(-c2ccc(O)cc2O)oc2cc(O)cc(O)c12
inactive: outcome [13] | Potency [3] | Potency [7] | Potency [8] | Potency [10] | Potency [11]
inactive and 10.1 µM (active): Potency [4]

CCOC(=O)C1=C(O)C(=O)N(Cc2ccccc2)C1
inactive: outcome [13] | Potency [3] | Potency [4] | Potency [7] | Potency [8] | Potency [9] | Potency [11] | Potency [12]

CN(C)C(=O)COC(=O)Cc1ccc(OC(=O)c2ccc(N=C(N)N)cc2)cc1
inactive: outcome [1] | Potency [3] | Potency [4] | Potency [7] | Potency [10]
active: Potency [12] 7430 nM

Cc1nc(Nc2ncc(C(=O)Nc3c(C)cccc3Cl)s2)cc(N2CCN(CCO)CC2)n1
active: Potency [9] 2640 nM | Potency [11] 2350 nM | Potency [12] 16600 nM
inactive: outcome [1] | Potency [3] | Potency [4] | Potency [5] | outcome [14] | outcome [6]

Cc1cc(O)c2c(c1)C(=O)c1cc(O)cc(O)c1C2=O
active: Potency [7] 418 nM
inactive: outcome [16] | outcome [17] | outcome [18] | outcome [19] | outcome [20] | outcome [13] | Potency [3] | Potency [4] | Potency [9] | Potency [11] | Potency [12]

COC(=O)N[C@H](C(=O)N[C@@H](Cc1ccccc1)[C@@H](O)CN(Cc1ccc(-c2ccccn2)cc1)NC(=O)[C@@H](NC(=O)OC)C(C)(C)C)C(C)(C)C
inactive: outcome [1] | Potency [3] | Potency [4] | Potency [7] | Potency [15] | Potency [8] | Potency [11] | Potency [12]
active: Potency [10] 16600 nM

CCOC(=O)c1c(C)n(C)c2ccc(O)cc12
inactive: outcome [1] | Potency [7] | Potency [8] | Potency [9] | Potency [11] | Potency [12]

Oc1ccc(OCc2ccccc2)cc1
active: Potency [10] 18700 nM
inactive: outcome [1] | Potency [3] | Potency [4] | Potency [7] | Potency [8] | Potency [9] | Potency [11] | Potency [12]

O=C1c2ccccc2-c2n[nH]c3cccc1c23
inactive: outcome [13] | Potency [3] | Potency [4] | Potency [7] | Potency [12]
active: Potency [8] 1.7 nM | Potency [9] 20900 nM | Potency [11] 1180 nM

Cc1cccc(-c2[nH]ncc2-c2ccc3ncccc3n2)n1
inactive: outcome [13] | Potency [3] | Potency [4] | Potency [8] | Potency [9] | Potency [10] | Potency [11] | Potency [12]
active: Potency [7] 118 nM

Cc1cccc(C#Cc2ccccc2)n1
active: Potency [10] 20900 nM
inactive: outcome [13] | Potency [3] | Potency [4] | Potency [7] | Potency [15] | Potency [8] | Potency [9] | Potency [12]

C[C@H](Cn1cnc2c(N)ncnc21)OCP(=O)(O)O
inactive: outcome [1] | Potency [7] | Potency [8] | Potency [10] | Potency [11] | Potency [12]
